Where “and” joins values, the source holds several entries; their conditions need not be identical. Equal entries are not always repeated. Inconclusive results are not listed. Where a structure was tested more than once in an assay, its records may differ in their call. Calls of active or inactive are those of the source. Unless noted, calls follow the shape of the dose curve; as a rule, active = well fitted curve in the direction sought with a large enough effect in the repeat runs; inconclusive = weak or mixed curves; inactive = no such curve, though single readings can be large; an effect the other way counts as inactive or inconclusive.

Assay [1] in a line: Caspase-3/7 induction in HepG2 cells by small molecules, qHTS assay (AID 1346978). Also: nearly all actives have a fitted effect of over 15% in size. Also: potency is read from the fitted curve at half-maximal effect. Summed up:
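Wild-type HepG2 cells, 2,000/well, settled 5 hr at 37 C and 5% CO2, then compound-treated for 17 hr; caspase-3/7 activity read by luminescent Caspase-Glo 3/7 after 30 min at room temperature.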
A general note: In qHTS, concentration-response curves come from the screen itself.

Assay [2] can be described thus: Caspase-3/7 induction in CHO-K1 cells by small molecules, qHTS cell viability counter screen (AID 1346979). Also: nearly all actives have a fitted effect of over 35% in size. In outline: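 Seeding: 1,500 CHO-K1 cells/well. Rest: 5hr, 37C. Treatment: compounds in DMSO, 16hr. Read: CellTiter-Fluor, 1hr, fluorescence.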
Assay [3] is described as follows: Caspase-3/7 induction in CHO-K1 cells by small molecules, qHTS assay (AID 1346980). Also: nearly all actives have a fitted effect of over 15% in size. In outline:
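Wild-type CHO-K1 cells exposed to compounds for 17hr at 37 C, 5% CO2. Caspase-3/7 activity then measured by Caspase-Glo 3/7 luminescence after 30min at room temperature.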

Assay [4] can be described thus: Caspase-3/7 induction in HepG2 cells by small molecules, qHTS cell viability counter screen (AID 1346981). Also: nearly all actives have a fitted effect of over 30% in size. Also: potency is read from the fitted curve at half-maximal effect. Summed up:
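Wild-type HepG2 cells, 2,000/well, settled 5 hr at 37 C, 5% CO2 before compound addition. Viability read by CellTiter-Fluor fluorescence, reagent added after 16 hr compound exposure, then 1 hr at 37C, in the same wells as the caspase read.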

In assay [5] the target is Nuclear receptor subfamily 1 group I member 2 (Homo sapiens) (UniProt O75469). The assay can be described thus: Human pregnane X receptor (PXR) small molecule agonists, qHTS assay (AID 1346982). Also: nearly all actives have a fitted effect of over 35% in size. Also: potency is read from the fitted curve at half-maximal effect. Summed up: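 PXR-Luc HepG2 reporter cells (CYP3A4-driven luciferase) in 5% charcoal-stripped FBS medium, plated 5 h before compound addition, then treated 24 h at 37C. Luciferase read by ONE-Glo luminescence after 30 min at room temperature.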

For assay [6], the target named is Acetylcholinesterase (Homo sapiens) (UniProt P22303). Description: Acetylcholinesterase (AChE) small molecule antagonists: enzyme-based qHTS assay (AID 1347397; calls by dose curve; also: nearly all actives have a fitted effect of over 55% in size). The following applies: Potency: AChE enzyme activity inhibition. In outline: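 Recombinant human AChE (50 mU/mL) preincubated with compound 30 min at room temperature; acetylthiocholine plus DTNB then added, and thiocholine formation read colorimetrically after 10 min at room temperature. DMSO served as vehicle control.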

The target is the same in assay [7]. The assay can be described thus: Acetylcholinesterase (AChE) small molecule antagonists: fluorescence cell-based qHTS assay (AID 1347398; calls by dose curve; also: nearly all actives have a fitted effect of over 50% in size). The following applies: Potency: AChE activity. In outline: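 SH-SY5Y cells (2000/well), attached overnight, incubated with compound 30 min at 37 C. Acetylthiocholine plus Thiolite Green then added for 40 min at room temperature. Thiocholine fluorescence (Ex/Em 490/520 nm) reports cellular AChE activity.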

The target of assay [8] is Cytochrome P450 2D6 (Homo sapiens) (UniProt P10635). The assay can be described thus: Cytochrome P450 Family 2 Subfamily D Member 6 (CYP2D6) small molecule antagonists: luciferase reporter qHTS assay (AID 1671196). Also: nearly all actives have a fitted effect of over 50% in size. Also: potency is read from the fitted curve at half-maximal effect. In outline: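 Cell-free P450-Glo system: CYP2D6 with proluciferin substrate was pre-incubated with compound for 10 min, then reacted with NADPH regeneration for 1 h at room temperature. Luciferin product was detected after 20 min, and data were reported as relative luminescence units.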
For orientation: A reporter such as luciferase makes a cellular process visible.

Assay [9] has as its target Cytochrome P450 2C19 (Homo sapiens) (UniProt P33261). The assay can be described thus: Cytochrome P450 Family 2 Subfamily C Member 19 (CYP2C19) small molecule antagonists: luciferase reporter qHTS assay (AID 1671197). Also: nearly all actives have a fitted effect of over 65% in size. Also: potency is read from the fitted curve at half-maximal effect. In outline: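 CYP2C19 P450-Glo, 1536-well qHTS. Cpd + enzyme/proluciferin substrate 10 min RT; + NADPH regen, 37C 1 h; stop with luciferin detection reagent, 20 min RT, luminescence (RLU). Pos ctrl ketoconazole.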

For assay [10], the target named is Cytochrome P450 2C9 (Homo sapiens) (UniProt P11712). Description: Cytochrome P450 Family 2 Subfamily C Member 9 (CYP2C9) small molecule antagonists: luciferase reporter qHTS assay (AID 1671198). Also: nearly all actives have a fitted effect of over 50% in size. Also: potency is read from the fitted curve at half-maximal effect. In outline:
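P450-Glo proluciferin substrate with CYP2C9 enzyme; 10 min RT preincubation, then NADPH regeneration 1 h at 37C; luciferin detection reagent 20 min RT, luminescence in relative luminescence units.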

Assay [11] has as its target Cytochrome P450 1A2 (Homo sapiens) (UniProt P05177). Description: Cytochrome P450 Family 1 Subfamily A Member 2 (CYP1A2) small molecule antagonists: luciferase reporter qHTS assay (AID 1671199). Also: nearly all actives have a fitted effect of over 50% in size. Also: potency is read from the fitted curve at half-maximal effect. Summed up:
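P450-Glo CYP1A2 enzyme–proluciferin substrate mix with compound 10 min at room temperature, then NADPH regeneration 1 h at room temperature. Luciferin detection reagent added, luminescence read after 20 min; furafylline positive control.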

Assay [12] addresses Voltage-gated inwardly rectifying potassium channel KCNH2 (Homo sapiens) (UniProt Q12809). The assay can be described thus: Human Ether-a-go-go-Related Gene (hERG) channel small molecule antagonists: fluorescence cell-based qHTS assay (AID 1671200). In outline: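 First, 1000 cells per well are seeded and cultured overnight at 37 C. Next, FluxOR II dye is loaded for 1 h at room temperature, protected from light. After 10 more minutes, stimulus is added and fluorescence is read.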

Assay [13] concerns the target Cytochrome P450 3A4 (Homo sapiens) (UniProt P08684). The assay can be described thus: Cytochrome P450 Family 3 Subfamily A Member 4 (CYP3A4) small molecule antagonists: luciferase reporter qHTS assay (AID 1671201). Also: nearly all actives have a fitted effect of over 50% in size. Also: potency is read from the fitted curve at half-maximal effect. Summed up: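 Enzyme and proluciferin substrate are mixed with test chemicals for 10 min, then NADPH regeneration system drives turnover for 1 h at room temperature. A detection reagent halts the reaction; luminescence after 20 min gives relative activity.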

The target in assay [14] is Nuclear receptor subfamily 1 group I member 2 (Rattus norvegicus) (UniProt Q9R1A7). Description: Rat pregnane X receptor (rPXR) activation by small molecules, qHTS assay (AID 1346983). Also: nearly all actives have a fitted effect of over 20% in size. The following applies: rPXR luciferase reporter cells, One-Glo luminescence, 24 h; stronger effect = higher value. Summed up:
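Cell-based rPXR activation assay: rPXR cells, 2,000 per well, rested 5hr at 37 C, then exposed to compounds in DMSO for 24 hr at 37 C. Luciferase activity read by One-Glo luminescence after 30 min at room temperature.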

Assay [15] has as its target Nuclear receptor subfamily 1 group I member 2 (Homo sapiens) (UniProt O75469). Description: CYP3A4 induction through human pregnane X receptor (PXR) by small molecules, qHTS assay (AID 1346984). Also: nearly all actives have a fitted effect of over 40% in size. Summed up: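 DPX-2 HepG2 cells carrying a PXR response element and CYP3A4-promoter luciferase construct, treated with compounds 24 hr at 37C. Then P450-Glo CYP3A4 Luciferin-IPA substrate (3uM final) for 3 hr at 37C, One-Glo added, luminescence read.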

For assay [16] the target is unchanged. The assay can be described thus: Human pregnane X receptor (PXR) activation by small molecules, qHTS assay (AID 1346985). Also: nearly all actives have a fitted effect of over 40% in size. In outline:
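DPX-2 cells (HepG2 co-transfected with a PXR response element and a CYP3A4-promoter luciferase construct) were seeded at 2,000 per well, rested 5 hr at 37C, then exposed to DMSO-dissolved compounds for 24 hr. Activation was read as luciferase luminescence.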
% is scaled to controls: 0 for no effect and ±100 for the full control effect.

Sequence of Cytochrome P450 2D6 (Homo sapiens) (P10635 whole entry, looked up): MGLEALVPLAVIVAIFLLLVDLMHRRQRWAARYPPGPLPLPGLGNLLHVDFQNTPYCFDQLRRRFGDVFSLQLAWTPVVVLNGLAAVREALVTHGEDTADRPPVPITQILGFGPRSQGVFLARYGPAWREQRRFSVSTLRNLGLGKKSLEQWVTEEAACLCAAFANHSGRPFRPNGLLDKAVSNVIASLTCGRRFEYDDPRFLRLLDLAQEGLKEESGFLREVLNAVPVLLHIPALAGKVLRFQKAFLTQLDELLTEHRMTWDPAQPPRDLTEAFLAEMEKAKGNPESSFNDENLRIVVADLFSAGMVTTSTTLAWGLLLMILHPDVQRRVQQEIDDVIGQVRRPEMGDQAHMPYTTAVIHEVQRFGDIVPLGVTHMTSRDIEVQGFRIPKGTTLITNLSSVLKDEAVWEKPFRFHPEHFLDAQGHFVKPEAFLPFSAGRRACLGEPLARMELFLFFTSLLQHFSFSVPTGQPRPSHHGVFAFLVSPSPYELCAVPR
Sequence of Cytochrome P450 2C19 (Homo sapiens) (P33261 whole entry, looked up): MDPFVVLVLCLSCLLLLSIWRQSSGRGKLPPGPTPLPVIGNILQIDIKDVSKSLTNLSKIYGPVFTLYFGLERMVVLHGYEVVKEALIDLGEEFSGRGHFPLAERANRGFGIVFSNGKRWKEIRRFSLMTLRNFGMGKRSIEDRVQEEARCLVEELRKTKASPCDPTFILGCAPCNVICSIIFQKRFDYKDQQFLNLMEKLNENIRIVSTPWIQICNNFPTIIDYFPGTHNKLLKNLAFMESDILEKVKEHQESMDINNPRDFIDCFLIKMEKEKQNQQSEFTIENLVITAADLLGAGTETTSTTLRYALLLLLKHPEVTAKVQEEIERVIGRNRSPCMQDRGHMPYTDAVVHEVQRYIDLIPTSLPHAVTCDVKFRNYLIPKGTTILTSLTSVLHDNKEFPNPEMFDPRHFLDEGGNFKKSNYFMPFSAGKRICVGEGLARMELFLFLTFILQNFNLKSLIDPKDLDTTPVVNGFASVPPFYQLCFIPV
Sequence of Voltage-gated inwardly rectifying potassium channel KCNH2 (Homo sapiens) (Q12809 whole entry, looked up): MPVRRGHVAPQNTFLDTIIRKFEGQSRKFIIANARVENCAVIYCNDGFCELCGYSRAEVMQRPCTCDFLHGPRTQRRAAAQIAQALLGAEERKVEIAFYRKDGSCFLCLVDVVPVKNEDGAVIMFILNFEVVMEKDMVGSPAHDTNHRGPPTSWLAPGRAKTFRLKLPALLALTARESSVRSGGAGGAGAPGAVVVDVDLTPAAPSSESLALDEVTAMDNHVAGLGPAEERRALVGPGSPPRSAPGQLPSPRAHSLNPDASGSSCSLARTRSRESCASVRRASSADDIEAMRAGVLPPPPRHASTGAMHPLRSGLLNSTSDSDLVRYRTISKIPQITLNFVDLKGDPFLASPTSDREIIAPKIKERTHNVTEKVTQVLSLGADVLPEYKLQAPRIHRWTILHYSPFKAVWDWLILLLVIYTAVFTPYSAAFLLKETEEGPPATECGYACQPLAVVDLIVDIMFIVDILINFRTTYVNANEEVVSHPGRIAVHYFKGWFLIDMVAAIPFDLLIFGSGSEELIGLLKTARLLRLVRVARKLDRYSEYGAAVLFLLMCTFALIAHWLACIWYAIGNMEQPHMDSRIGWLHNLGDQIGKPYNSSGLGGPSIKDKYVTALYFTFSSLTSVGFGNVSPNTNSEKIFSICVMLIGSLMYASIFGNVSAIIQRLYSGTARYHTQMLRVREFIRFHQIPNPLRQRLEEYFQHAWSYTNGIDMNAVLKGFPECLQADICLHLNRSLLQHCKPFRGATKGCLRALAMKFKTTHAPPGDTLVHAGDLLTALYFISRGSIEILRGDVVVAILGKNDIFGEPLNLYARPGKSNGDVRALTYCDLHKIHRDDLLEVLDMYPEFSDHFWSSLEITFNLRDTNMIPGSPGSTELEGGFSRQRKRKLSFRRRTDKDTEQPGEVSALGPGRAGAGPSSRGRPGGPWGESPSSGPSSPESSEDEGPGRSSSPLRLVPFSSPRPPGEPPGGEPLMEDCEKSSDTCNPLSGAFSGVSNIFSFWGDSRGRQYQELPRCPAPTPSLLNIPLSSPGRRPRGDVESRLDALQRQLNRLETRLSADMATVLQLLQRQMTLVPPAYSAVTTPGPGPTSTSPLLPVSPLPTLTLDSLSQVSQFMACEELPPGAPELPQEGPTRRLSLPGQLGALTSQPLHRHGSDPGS
Sequence of Nuclear receptor subfamily 1 group I member 2 (Homo sapiens) (O75469 whole entry, looked up): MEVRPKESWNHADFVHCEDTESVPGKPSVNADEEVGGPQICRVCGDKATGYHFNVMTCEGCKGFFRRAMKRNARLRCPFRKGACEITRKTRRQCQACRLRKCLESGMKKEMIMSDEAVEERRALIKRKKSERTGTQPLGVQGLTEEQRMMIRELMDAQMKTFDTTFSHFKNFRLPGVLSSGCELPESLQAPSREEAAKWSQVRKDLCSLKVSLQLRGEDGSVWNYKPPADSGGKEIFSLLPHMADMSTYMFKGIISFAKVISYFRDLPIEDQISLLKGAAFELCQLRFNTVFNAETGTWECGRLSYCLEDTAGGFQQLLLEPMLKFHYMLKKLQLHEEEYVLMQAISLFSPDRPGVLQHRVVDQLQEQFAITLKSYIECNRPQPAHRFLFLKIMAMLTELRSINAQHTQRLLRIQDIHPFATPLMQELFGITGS
Sequence of Cytochrome P450 1A2 (Homo sapiens) (P05177 whole entry, looked up): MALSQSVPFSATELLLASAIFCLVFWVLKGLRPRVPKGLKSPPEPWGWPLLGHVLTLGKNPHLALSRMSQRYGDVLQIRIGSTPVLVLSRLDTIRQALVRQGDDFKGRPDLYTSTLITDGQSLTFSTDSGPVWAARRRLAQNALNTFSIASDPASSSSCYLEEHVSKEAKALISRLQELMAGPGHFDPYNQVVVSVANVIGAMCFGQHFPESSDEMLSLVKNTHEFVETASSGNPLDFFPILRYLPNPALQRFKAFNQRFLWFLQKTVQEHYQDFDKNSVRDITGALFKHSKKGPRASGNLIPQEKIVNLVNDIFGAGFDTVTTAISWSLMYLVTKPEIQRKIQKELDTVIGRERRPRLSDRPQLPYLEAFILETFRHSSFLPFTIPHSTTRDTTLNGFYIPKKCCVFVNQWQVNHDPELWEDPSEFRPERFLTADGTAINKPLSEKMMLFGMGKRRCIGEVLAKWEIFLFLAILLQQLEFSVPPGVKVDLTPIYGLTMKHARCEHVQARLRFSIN
Sequence of Cytochrome P450 3A4 (Homo sapiens) (P08684 whole entry, looked up): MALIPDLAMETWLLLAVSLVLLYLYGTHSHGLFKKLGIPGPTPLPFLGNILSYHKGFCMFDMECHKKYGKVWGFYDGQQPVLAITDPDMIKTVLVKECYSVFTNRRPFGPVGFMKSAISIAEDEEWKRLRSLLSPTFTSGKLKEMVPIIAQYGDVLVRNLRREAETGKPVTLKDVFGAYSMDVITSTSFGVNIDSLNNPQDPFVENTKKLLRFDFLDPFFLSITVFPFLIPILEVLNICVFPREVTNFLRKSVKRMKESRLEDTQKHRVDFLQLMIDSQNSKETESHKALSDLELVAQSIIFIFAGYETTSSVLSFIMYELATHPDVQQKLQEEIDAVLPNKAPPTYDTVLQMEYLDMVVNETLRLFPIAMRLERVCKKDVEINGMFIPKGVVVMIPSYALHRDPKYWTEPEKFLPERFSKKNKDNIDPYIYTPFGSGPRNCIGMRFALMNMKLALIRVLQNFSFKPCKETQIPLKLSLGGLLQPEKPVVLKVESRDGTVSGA
Sequence of Cytochrome P450 2C9 (Homo sapiens) (P11712 whole entry, looked up): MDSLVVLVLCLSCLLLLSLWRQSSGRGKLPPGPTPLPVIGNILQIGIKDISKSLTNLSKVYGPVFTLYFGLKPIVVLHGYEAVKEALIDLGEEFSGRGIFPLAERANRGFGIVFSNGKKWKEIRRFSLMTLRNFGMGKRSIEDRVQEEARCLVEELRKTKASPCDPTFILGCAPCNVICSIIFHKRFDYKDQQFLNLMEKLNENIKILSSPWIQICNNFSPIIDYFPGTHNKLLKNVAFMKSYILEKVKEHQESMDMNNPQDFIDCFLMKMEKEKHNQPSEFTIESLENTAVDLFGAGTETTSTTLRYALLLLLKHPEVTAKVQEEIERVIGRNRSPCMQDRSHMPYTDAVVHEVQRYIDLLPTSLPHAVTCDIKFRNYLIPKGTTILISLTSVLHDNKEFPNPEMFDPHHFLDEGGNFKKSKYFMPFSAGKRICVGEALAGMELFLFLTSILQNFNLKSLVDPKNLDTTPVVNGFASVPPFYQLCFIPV
Sequence of Acetylcholinesterase (Homo sapiens) (P22303 whole entry, looked up): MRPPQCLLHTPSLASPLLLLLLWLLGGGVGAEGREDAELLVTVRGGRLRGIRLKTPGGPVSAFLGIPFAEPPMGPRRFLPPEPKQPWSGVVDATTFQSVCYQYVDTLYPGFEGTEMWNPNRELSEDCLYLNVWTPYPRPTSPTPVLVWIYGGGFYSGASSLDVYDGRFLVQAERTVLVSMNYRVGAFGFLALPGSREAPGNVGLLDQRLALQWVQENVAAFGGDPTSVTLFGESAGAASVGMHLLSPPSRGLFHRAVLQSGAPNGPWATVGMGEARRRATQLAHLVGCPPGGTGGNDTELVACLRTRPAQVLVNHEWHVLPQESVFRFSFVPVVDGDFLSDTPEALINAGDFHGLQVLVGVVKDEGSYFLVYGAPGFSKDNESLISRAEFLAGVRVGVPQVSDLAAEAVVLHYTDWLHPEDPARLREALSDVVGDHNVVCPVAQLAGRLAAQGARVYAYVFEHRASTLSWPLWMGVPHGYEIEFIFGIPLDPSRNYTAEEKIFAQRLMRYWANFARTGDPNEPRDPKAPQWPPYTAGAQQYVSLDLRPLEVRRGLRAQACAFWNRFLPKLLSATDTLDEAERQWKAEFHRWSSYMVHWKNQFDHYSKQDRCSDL

Take `O=c1nc(O)n(Cl)c(=O)n1Cl`: the Potency result in assay [1], in [2], in assay [3], in assay [4], in assay [5] and in assay [6] was “inactive” each time. Further, the Potency result in assay [7], in [9], in assay [10], in assay [11], in assay [12] and in assay [13] was “inactive” in each case. Besides, the Potency entry in assay [8] is “inactive and 1.26 µM (active)”.

As for `CC(=O)O`, the Potency entry in [1], in assay [2], in [3], in [4] and in [12] was “inactive” each time.

For the compound `COP(=O)(OC)OC=C(Cl)Cl`, the Potency result in [1], in assay [2], in assay [3], in assay [4], in assay [5] and in assay [16] was “inactive” in each case. The Potency entry in assay [6], in assay [7], in assay [8], in assay [9], in assay [10] and in assay [12] was “inactive” each time. The Potency entry in assay [13] is “inactive”. For the same compound, in [14], the max activation is 0.647% (inactive). Also, the call in [15] was inactive. Further, in [11], the Potency result is “inactive and 15.4 µM (active)”.

Consider `CCCC[n+]1ccccc1C`, for which the Potency entry in [1], in assay [2], in [3], in [4], in assay [5] and in assay [8] was “inactive” throughout. Moreover, the Potency result in assay [9], in assay [10], in [11], in assay [12] and in assay [13] was “inactive” throughout.

In the case of `CCCC[n+]1cccc(C)c1`, the Potency entry in [1], in [2], in assay [3], in assay [4], in [5] and in [8] was “inactive” in each case. Further, the Potency result in [9], in assay [10], in assay [11], in assay [12] and in assay [13] was “inactive” each time.

In the case of `CC(Cl)(Cl)C(=O)O`, the Potency entry in assay [1], in [2], in [3], in assay [4], in assay [6] and in [7] was “inactive” each time. The Potency result in [8], in assay [9], in [11], in [12] and in [13] was “inactive” throughout. Also, the Potency entry was “inactive and 61.3 µM (active)” in assay [5]; “inactive and 63.3 µM (active)” in assay [10].

Turning to `Nc1ccc(-c2ccc(N)cc2)cc1`, the Potency entry in assay [1], in assay [2], in assay [3], in assay [4], in [6] and in [7] was “inactive” in each case. Also, the Potency result in assay [8] and in assay [12] was “inactive” throughout. Moreover, the Potency is 30.3 µM (active) and 1.08 µM (active) and 34.4 µM (active) in assay [5]; 8.83 µM (active) and 39.6 µM (active) and 35.6 µM (active) in assay [9]; 35.2 µM (active) and 11.2 µM (active) and 25.2 µM (active) in assay [10]; 19.8 µM (active) and 14.1 µM (active) and 25.2 µM (active) in assay [11]; 7.87 µM (active) and 7.91 µM (active) and 17.8 µM (active) in assay [13].

In the case of `O=C(O)C(Cl)(Cl)Cl`, the Potency entry in assay [1], in assay [2], in [3], in [4], in assay [5] and in [16] was “inactive” each time. The Potency result in assay [6], in assay [7], in [8], in [10], in [12] and in assay [13] was “inactive” in each case. Also, the max activation in assay [14] was -1.14% (inactive). For the same compound, the compound was classed as inactive in assay [15]. Also, the Potency in [9] is 20 µM (active); in assay [11] it was “inactive and 35.6 µM (active)”.

Take `O=C(O)c1ccccc1O`: the Potency entry in [1], in [2], in [3] and in assay [12] was “inactive” in each case.

Consider `COc1ccccc1N`, for which the Potency result in assay [1], in assay [2], in [3], in assay [5], in assay [10] and in assay [12] was “inactive” throughout. Further, the Potency is 17.8 µM (active) and 35.7 µM (active) and 12.6 µM (active) in [8]; 39.9 µM (active) and 32.3 µM (active) and 35.6 µM (active) in [11]; 22.4 µM (active) and inactive and 28.3 µM (active) in assay [13].

Turning to `COc1ccc(N)cc1`, the Potency entry in assay [1], in assay [2], in assay [3], in assay [11], in assay [12] and in assay [13] was “inactive” each time. In addition, the Potency is 60.6 µM (active) in assay [5], 39.9 µM (active) [middle of 4 runs] in assay [9] and 39.9 µM (active) in [10].

With `CCCCCCCCCCCCn1cc[n+](C)c1`, the Potency was 43.6 µM (active) and inactive in assay [1]; 24.5 µM (active) and inactive in [4]; 9.01 µM (active) and inactive and 64.3 µM (active) in assay [10]; 80.3 µM (active) and inactive in assay [13]. Besides, the Potency result in assay [3] was “inactive”.

Consider `CC[N+](CC)(CC)CC`, for which the Potency result in assay [1], in assay [2], in assay [3] and in [12] was “inactive” each time. In [14], the max activation was -1.28% (inactive).

On to `CCCC[N+]1(C)CCCC1`, for which the Potency result in [1], in assay [2], in [3], in assay [5], in [8] and in assay [10] was “inactive” in each case. Besides, the Potency entry in assay [11], in [12] and in assay [13] was “inactive” throughout. In addition, in [9], the Potency result was “inactive and 40.2 µM (active)”.

Take `CNC`: the Potency result in [1], in assay [2], in [3], in assay [5], in assay [6] and in assay [7] was “inactive” in each case. For the same compound, the Potency entry in assay [8], in assay [9], in [10], in [11], in assay [12] and in assay [13] was “inactive” in each case.

The values are drawn from PubChem BioAssay (Tox21).
